Measured values taken from the supplement of paper PMC6555819.

How the values were obtained:
Assay in all cases: PBM binding z-score (relative to random genomic background probes); higher = stronger binding; sequences stand for … in GC…GCGATTGACAGCGTAGAATGAAGG
[1] = system: RARb homodimer (NR concentration 270 nM)
Summary of the method: (§1)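 Binding buffer was PBS pH 7.4 with 2% milk, 0.02% Triton X-100, 1 mM DTT, 0.2 mg/mL BSA and 0.4 mg/ml salmon testes DNA. In it, ligand-free nuclear receptor dimers were incubated 1 h on custom Agilent 4×180K protein-binding microarrays carrying double-stranded probes. Antibodies against each partner (one per run) detected binding, and z-scores were calculated against random background probes after regression normalization of scanned fluorescence.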

[2] = system: RARg:RXRa (NR concentration 270 nM, RXRa partner concentration 90 nM)
Summary of the method: as §1

[3] = system: RARg homodimer (NR concentration 270 nM)
Summary of the method: as §1

[4] = system: RXRa DBDmut IVT, anti-RXR (DBD mutation: RXRa K156A/R161A, NR concentration 90 nM)
Summary of the method: as §1

[5] = system: RXRa homodimer (NR concentration 180 nM)
Summary of the method: as §1

[6] = system: THRa:RXRa (NR concentration 90 nM, RXRa partner concentration 90 nM)
Summary of the method: as §1

[7] = system: THRa homodimer (NR concentration 90 nM)
Summary of the method: as §1

[8] = system: VDR homodimer (NR concentration 270 nM)
Summary of the method: as §1

Sequence	PBM binding z-score [1]	PBM binding z-score [2]	PBM binding z-score [3]	PBM binding z-score [4]	PBM binding z-score [5]	PBM binding z-score [6]	PBM binding z-score [7]	PBM binding z-score [8]
TCTAGTAGTTGAAGGGCAACCGACGAGTCCGTTT	1.29	0.178	0.164	1.02	0.622	0.117	-0.38	0.676
CCTACTGGGCCATCAGGCCATTGATATCAACGTT	0.414	-0.00329	0.297	-0.604	-0.42	0.561	0.656	-0.112
GCTCGGAGGACATGGTCAGAGCTTTGTCCGTAGA	0.143	-0.271	0.158	-0.383	-0.444	0.524	-0.306	-0.849
TCACATAGGTAAAAGGTGAAAGTCGGTGTGGTAA	1.98	2.02	0.992	1.3	3.3	1.72	0.0653	-0.0676
AATACAGAGTCATCGTAGGCCAGAGTACGCACAG	0.0687	0.22	0.465	-0.473	0.406	1.69	-0.921	0.0153
CCCACTGGGGCATAAGGTTACCATAAGCCAGCCC	1.49	1.56	1.09	-1.4	1.07	1.92	1.01	-0.364
CCTAGTTGGTCAGGAGGTCAGACACCGGATATGA	3.57	3.8	3.09	0.173	2.74	2.43	1.11	1.42
CGTCCAAGGTGAGAGAGGTCAGTGAATGCCGAGT	4.13	3.38	3.7	0.994	2.89	3.33	1.95	3.07
TCTCGGAGGACACGAAGGTCAGTGCTTTCCAGAG	3.9	2.87	3.49	0.969	1.47	2.73	1.06	1.39
AGAACGAGGGCAATGAGTTGAGAGCACGGGTGGC	1.1	0.994	1.58	1.93	0.838	1.1	-0.211	2.08
CAAACTAGCTCAAGGTCAAAGTCGGTTTGTGCCA	4.04	4.12	3.84	2.23	4.51	3.95	3.59	3.7
AGAACGAGGGCACGCTAAGTTGATAGCAGAGTAG	1.19	2.2	2.4	1.74	1.49	1.97	0.0343	1.42
ACAGACAGGTGATGAAGGTAGCTCAGGCTATCAT	-0.243	-0.0777	0.295	-0.263	0.147	0.294	-0.392	-0.696
ATACCAAGGTGATCGTGAGGTCGTTAATACTAAC	1.68	1.93	0.856	0.881	1.32	3.3	2.44	3.04
GTACCAAGGTGAATAGGTTGTTGATGAGTAGGCG	0.824	1.07	0.763	0.247	0.717	1.55	0.782	0.391
CGTCCCAGGTCAGAGAGGTCAGTGAATGCCGAGT	4.89	5.03	5.73	1.72	4.33	4.24	2.92	4.31
TTACCAAGGTGAAGGTCGTTGGTCCCTCTGTAGA	1.98	1.01	0.783	0.488	1.27	2.29	1.1	0.98
GCATATAGGTAATACAAGGTGACAGTCCGATTGT	0.679	0.651	0.825	0.299	0.86	4.15	0.967	0.0173
TCGAGTAGGTTAGGGGCATTCAGAATGGCGTCGA	0.976	0.269	0.406	0.45	0.658	0.87	0.0711	0.98

Sequence	PBM binding z-score [1]	PBM binding z-score [2]	PBM binding z-score [3]	PBM binding z-score [4]	PBM binding z-score [5]	PBM binding z-score [6]	PBM binding z-score [7]	PBM binding z-score [8]
CCGACTGGGCCATAAGGTTACCATAAGCCAGCCC	1.25	0.915	0.48	-0.727	0.767	2	1.52	-0.224
CTCGAAAGGTCTGTTGAGGTGAGTATACGGATAA	0.88	0.827	1.16	-0.237	0.536	4.3	1.12	-0.104
ACTAGTTGGTCATCTGAGGTCACACACAATTCGG	4.29	4.22	4.23	1.93	4.26	5.17	5.44	4.23
CGAACTAGGTCAAGGACAGTGTATCTCCGCACGC	3.56	3.8	4.37	1.87	2.55	3.45	2.61	0.841
TTACCAAGGTAAAGGTCGTTGATCCCTCTGTAGA	2.13	1.95	1.08	0.533	2.7	2.48	0.667	1.55
CTCGAAAGTTCGTGCTCAGGTGAGTATACCAAAC	1.55	2.29	1.52	2.83	1.01	2.86	0.851	1.88
GCATGTAGGTAATACAAGGTGAAAGTCCGATTGT	0.748	0.359	0.236	-0.332	0.495	3.96	0.81	-0.301
ACAGACAGGTGAGTGAAGGCAACTCAGCTGGACG	-0.0202	0.0165	0.418	-0.43	0.192	0.383	-0.689	-0.742
CCGACTGGGGCAAGGTTGCCATAACGCACAGCCA	0.376	0.327	0.556	-0.586	0.107	0.0473	-0.389	-0.526
CAAACTAGGTTACAGAGGTCAAAGTCCGTGCGTA	4.97	6.01	5.51	2.53	7.1	4.14	2.24	5.09
CAATCTAGGTCACCGGAAGGTCAAAGTCCGCATG	5.77	8.45	7.81	1.98	7.46	4.59	3.62	4.12
CCTAGTTGGTCAGGAGGTCACACCCCGGATATGA	4.41	5.03	4.13	0.124	4.77	3.74	2.36	2.96
CCAGACAGGTGAAAGGTAAATCAGTCTGGTACGC	0.653	1.04	0.721	-0.121	1.85	0.832	-0.308	0.0909
CCTAGCAGGCCAATCTGGGTCACACAAGGCTTGA	2.53	1.61	1.82	0.0737	1.63	3.99	0.9	0.17
CCGACTGGGACAGAAAGGTTACCATACCATCCGG	2.12	1.37	0.963	-0.641	1.61	1.19	-0.195	-0.17
CCGACTGGGGCAGAAAGGTTAACATACCATCCGG	2.42	1.95	1.84	-0.366	2	1.09	-0.284	-0.0953
TTACCAAGGTGAAGGTCGTTGTTCCCTCTGTAGA	2.09	1.36	1.24	0.33	1.49	2.4	1.18	1.11
GCTATTAGTGGAAAGGGCAACCGAATGATTCTCG	1.77	1.05	1.12	0.693	0.775	0.344	-0.457	-0.143
GATACAGGGTCAAGGGCAGAGTACGCGTATTGAT	3.91	5.63	5.26	2.38	6.19	3.7	1.49	3.28

Sequence	PBM binding z-score [1]	PBM binding z-score [2]	PBM binding z-score [3]	PBM binding z-score [4]	PBM binding z-score [5]	PBM binding z-score [6]	PBM binding z-score [7]	PBM binding z-score [8]
ACAGACAGGTGAGTTAAGGTAACTCAGCTGGACG	-0.0673	0.439	0.59	-0.352	0.374	4.35	1.8	-0.547
CCTCGGAGGACAGATGGTCAGAGCTGTCCGCTTT	0.0769	0.0731	0.421	-0.0448	-0.625	-0.175	-0.332	-0.436
GCTTGTAGATCCAGGTTAAGAAAGACTAAGCTAA	-0.153	-0.172	-0.0642	-0.00816	-0.0609	0.485	-0.162	-0.0555
CGTCAAAGTTCAAGGTAACGTACCAGAAAGCAGC	3.97	5.35	6.14	4.5	4.54	3.12	1.39	3.21
TCAGACAGGTGAAGGTAACTCTGGTACGCAGTCG	0.721	0.492	0.535	1.03	0.951	1.01	0.16	0.154
CGAACTAGGGCATTGACAGGACAGTGAATAGTAA	0.812	1.07	1.13	0.467	0.388	0.559	-0.0936	0.137
CCTGCTAGGTCAATCGTCAGCTAAAGCAGCTCGC	2.83	3.59	4.42	1.78	2.15	2.11	0.36	-0.0155
TCTTGTAGATCAACAGCAGGTTAAGAAAGATCGA	0.0548	0.165	-0.0185	0.681	0.512	0.308	-0.504	-0.471
CCAGACAGGAGAGAAGGTAACTCAGCCTCGATTA	0.0999	-0.0304	0.0804	0.0336	0.0715	0.145	0.357	0.0493
ATATGTAGGTTATCGGTTCATTCAGTTTGCGCAT	1.17	1.39	0.882	2.4	1.66	1.27	1.08	5.79
TCGAGTAGGTTACCAATGGGGCATTCTGCTTTCT	0.45	0.898	0.393	0.539	0.447	-0.229	-0.884	-0.862
AGAACGAGGGCACGCTGAGATGATAGCAGAGTAG	1.2	1.91	2.21	1.8	1.41	1.48	-0.0737	0.452
CAAACTGGGTCAAGAGGTCAAAGTCCGCTTCCCG	5.73	7.97	7.04	2.51	8.44	4.14	2.13	4.76
CCTACGGGGCCAAAAAGGTCATTGATGCCGATAA	4.54	5.07	4.8	1.23	5.09	3.44	0.423	3.98
TTACCGAGGTGAAGGTCGTTGATCCCTCTGTAGA	1.72	1.58	1.02	-0.12	2	2.66	1.16	0.99
TAGCGTAGGTCATGGGCCAGTATACCACGCGAAC	2.74	4.61	4.67	-0.189	4.73	2.38	-0.142	0.0635
CCTATTGGGCCATCAGGTCATTGATATCAACGTT	2.49	2.26	1.88	0.643	1.39	3.3	2.98	1.87
TATACAGGGTCAAAGGCCGGAGTACGAATGTCGA	3.45	5.49	4.9	2.94	6.66	3.34	0.872	3.02
